Reference: PubChem BioAssay AID1159580 (chemical genetic matrix, 2015)
Where “and” joins values, the source holds several entries; their conditions need not be identical. Identical values can stand only once. Screen size: about 5,500 compounds; about 2,000 (36%) were called active. About 18% were inconclusive and are not listed. Rule as the data show it: active = normalized growth mostly below about 0.91 (no sharp cut-off); inconclusive = no clear call, values can overlap the other calls; inactive = mostly above about 0.92. The list shows a part of the results.

Assay: chemical genetic growth profiling, strain panel (AID 1159580);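 also: tested at 20 µM; growth read once vehicle control cultures reached saturation at 30 °C; 1 = growth at the plate median or of vehicle wells; lower values mean less growth of the strain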
Details: S. cerevisiae deletion strains, growth OD

Measured: normalized growth

CC(=O)Oc1ccc2c(c1C(C)C)CCC1C(C)(C)CCC[C@]21C (stereo not given in full)
inactive: locus YAL013W, strain DEP1, hits give low values 1.02 | locus YAL021C, strain ccr4, hits give low values 0.996 | locus YAL026C, strain drs2, hits give low values 1.03 | locus YAL030W, strain snc1, hits give low values 1.01 | locus YBL061C, strain skt5, hits give low values 1.03 | locus YBR009C, strain hhf1, hits give low values 1.02 | locus YBR021W, strain FUR4, hits give low values 1.01 | locus YBR023C, strain chs3, hits give low values 1.03 | locus YBR171W, strain sec66, hits give low values 1.03 | locus YBR229C, strain ROT2, hits give low values 1.02 | locus YBR231C, strain swc5, hits give low values 1.03 | locus YBR279W, strain paf1, hits give low values 1.02 | locus YCL011C, strain gbp2, hits give low values 1.02 | locus YCL016C, strain dcc1, hits give low values 1.02 | locus YCL029C, strain bik1, hits give low values 0.997 | locus YCL061C, strain MRC1, hits give low values 1.01 | locus YCL069W, strain vba3, hits give low values 1.01 | locus YCR088W, strain abp1, hits give low values 1.02 | locus YDL005C, strain med2, hits give low values 1.02 | locus YDL035C, strain GPR1, hits give low values 1.03 | locus YDL040C, strain nat1, hits give low values 1 | locus YDL074C, strain BRE1, hits give low values 1.05 | locus YDL101C, strain DUN1, hits give low values 1.03 | locus YDL134C, strain PPH21, hits give low values 1.02 | locus YDL185W, strain tfp1, hits give low values 1 | locus YDL192W, strain arf1, hits give low values 1.01 | locus YDR001C, strain nth1, hits give low values 1.02 | locus YDR069C, strain doa4, hits give low values 1.02 | locus YDR101C, strain arx1, hits give low values 0.995 | locus YDR137W, strain rgp1, hits give low values 1.01 | locus YDR150W, strain NUM1, hits give low values 0.995 | locus YDR159W, strain sac3, hits give low values 1.06 | locus YDR162C, strain NBP2, hits give low values 1.02 | locus YDR195W, strain ref2 1.01 | locus YDR297W, strain sur2, hits give low values 1.01 | locus YDR318W, strain mcm21, hits give low values 0.996 | locus YDR334W, strain swr1, hits give low values 1.02 | locus YDR335W, strain msn5, hits give low values 1.02 | locus YDR388W, hits give low values 0.994 | locus YDR392W, strain spt3, hits give low values 0.997 | locus YDR502C, strain sam2, hits give low values 1.01 | locus YEL003W, strain gim4, hits give low values 1.02 | locus YEL037C, strain rad23, hits give low values 1.01 | locus YEL061C, strain CIN8 (second series), hits give low values 1.02 | locus YEL061C, strain CIN8, hits give low values 1.01 | locus YER015W, strain faa2, hits give low values 1.02 | locus YER016W, strain bim1, hits give low values 1.02 | locus YER110C, hits give low values 0.998 | locus YER111C, strain swi4, hits give low values 1.01 | locus YER155C, strain BEM2 (second series), hits give low values 1.04 | locus YER155C, strain BEM2, hits give low values 1.01 | locus YER167W, strain BCK2, hits give low values 1.01 | locus YFR010W, strain ubp6, hits give low values 1.04 | locus YGL078C, strain dbp3, hits give low values 1.01 | locus YGL086W, strain mad1, hits give low values 0.99 | locus YGL167C, strain pmr1, hits give low values 1.02 | locus YGL173C, strain kem1, hits give low values 1.02 | locus YGL227W, strain vid30, hits give low values 1.02 | locus YGL240W, strain doc1, hits give low values 1.02 | locus YGL248W, strain PDE1, hits give low values 1.02 | locus YGL253W, strain hxk2, hits give low values 1.03 | locus YGR135W, strain pre9, hits give low values 0.99 | locus YGR252W, strain gcn5, hits give low values 1.02 | locus YHR013C, strain ard1, hits give low values 1.04 | locus YHR027C, strain rpn1, hits give low values 1.02 | locus YHR030C, strain SLT2, hits give low values 0.969 | locus YHR079C, strain IRE1 (second series), hits give low values 0.985 | locus YHR079C, strain IRE1, hits give low values 0.973 | locus YHR094C, strain hxt1, hits give low values 1 | locus YHR129C, strain ARP1, hits give low values 1.01 | locus YHR142W, strain chs7, hits give low values 1.05 | locus YHR200W, strain rpn10, hits give low values 1 | locus YIL066C, strain RNR3, hits give low values 1.03 | locus YIL073C, strain SPO22, hits give low values 1.04 | locus YIL125W, strain kgd1, hits give low values 1 | locus YIR030C, strain dcg1, hits give low values 1 | locus YJL092W, strain hpr5, hits give low values 1.02 | locus YJL095W, strain BCK1 (second series), hits give low values 1.04 | locus YJL095W, strain BCK1, hits give low values 1.04 and 0.976 | locus YJL115W, strain asf1, hits give low values 1.04 | locus YJL129C, strain trk1, hits give low values 0.995 | locus YJL134W, strain LCB3, hits give low values 1.01 | locus YJL154C, strain vps35, hits give low values 1.01 | locus YJL164C, strain tpk1, hits give low values 1 | locus YJL166W, strain qcr8, hits give low values 1.03 | locus YJL168C, strain set2, hits give low values 0.996 | locus YJL187C, strain SWE1 (second series), hits give low values 1.02 | locus YJL187C, strain SWE1, hits give low values 1.01 | locus YJR043C, strain POL32, hits give low values 1.03 | locus YJR066W, strain TOR1, hits give low values 0.918 | locus YKL009W, strain mrt4, hits give low values 1.01 | locus YKL068W, hits give low values 0.997 | locus YKL085W, strain MDH1 (second series), hits give low values 1.01 | locus YKL085W, strain MDH1, hits give low values 1.01 | locus YKL160W, strain elf1, hits give low values 1.01 | locus YKR001C, strain vps1, hits give low values 1.01 | locus YKR026C, strain gcn3, hits give low values 1.03 | locus YKR091W, strain srl3, hits give low values 1.01 | locus YLL001W, strain dnm1, hits give low values 1 | locus YLL026W, hits give low values 1.02 | locus YLL041C, strain sdh2, hits give low values 1.02 | locus YLR027C, strain aat2, hits give low values 1.02 | locus YLR039C, strain RIC1, hits give low values 1.02 | locus YLR058C, strain SHM2, hits give low values 1.02 | locus YLR102C, strain apc9, hits give low values 0.999 | locus YLR113W, strain HOG1, hits give low values 1 | locus YLR221C, strain rsa3, hits give low values 1.02 | locus YLR258W, strain gsy2, hits give low values 1.01 | locus YLR262C, strain YPT6 (second series), hits give low values 1.01 | locus YLR262C, strain YPT6, hits give low values 1.06 | locus YLR268W, strain sec22, hits give low values 1 | locus YLR320W, strain mms22, hits give low values 1.04 | locus YLR330W, strain CHS5, hits give low values 1.01 | locus YLR342W, strain FKS1 (second series), hits give low values 1.01 | locus YLR342W, strain FKS1, hits give low values 1.02 | locus YLR357W, strain rsc2, hits give low values 1.04 | locus YLR370C, strain arc18, hits give low values 1.02 | locus YLR371W, strain rom2, hits give low values 0.99 | locus YLR384C, strain iki3, hits give low values 1.03 | locus YLR418C, strain cdc73, hits give low values 1 | locus YML016C, strain PPZ1, hits give low values 1.02 | locus YML032C, strain rad52, hits give low values 1.01 | locus YML120C, strain ndi1, hits give low values 1.01 | locus YML124C, strain tub3, hits give low values 1 | locus YMR058W, strain fet3, hits give low values 1.03 | locus YMR078C, strain ctf18, hits give low values 1 | locus YMR125W, strain sto1, hits give low values 1.03 | locus YMR129W, hits give low values 1.03 | locus YMR205C, strain PFK2, hits give low values 0.995 | locus YMR223W, strain ubp8, hits give low values 1.01 | locus YMR231W, strain pep5, hits give low values 1.01 | locus YMR263W, strain SAP30, hits give low values 1.02 | locus YMR307W, strain GAS1, hits give low values 1.02 | locus YNL067W, strain RPL9B, hits give low values 1.01 | locus YNL071W, strain lat1, hits give low values 1.01 | locus YNL128W, strain TEP1, hits give low values 1.02 | locus YNL153C, strain GIM3, hits give low values 1.02 | locus YNL183C, strain NPR1, hits give low values 0.928 | locus YNL209W, strain ssb2, hits give low values 1.02 | locus YNL233W, strain BNI4, hits give low values 1.02 | locus YNL248C, strain rpa49, hits give low values 1.02 | locus YNL250W, strain rad50, hits give low values 0.992 | locus YNL271C, strain bni1, hits give low values 0.996 | locus YNL298W, strain CLA4, hits give low values 1.01 | locus YNL307C, strain MCK1, hits give low values 1 | locus YNL322C, strain KRE1 (second series), hits give low values 1.01 | locus YNR049C, strain mso1, hits give low values 1.04 | locus YNR052C, strain pop2, hits give low values 0.995 | locus YOL012C, strain htz1 1.05 | locus YOL147C, strain pex11, hits give low values 0.999 | locus YOR001W, strain rrp6, hits give low values 1.02 | locus YOR061W, strain CKA2, hits give low values 1.02 | locus YOR069W, strain VPS5, hits give low values 1.01 | locus YOR070C, strain gyp1, hits give low values 1.02 | locus YOR080W, strain dia2, hits give low values 1.02 | locus YOR083W, strain WHI5, hits give low values 1.01 | locus YOR106W, strain vam3, hits give low values 1.02 | locus YOR136W, strain idh2, hits give low values 0.99 | locus YOR144C, strain elg1, hits give low values 0.996 | locus YOR184W, strain ser1, hits give low values 0.996 | locus YOR231W, strain MKK1, hits give low values 0.97 | locus YOR265W, strain rbl2, hits give low values 1.04 | locus YOR270C, strain vph1, hits give low values 1.01 | locus YOR290C, strain snf2, hits give low values 1 | locus YOR316C, strain cot1, hits give low values 0.998 | locus YPL051W, strain arl3, hits give low values 1.02 | locus YPL078C, strain atp4, hits give low values 1 | locus YPL106C, strain sse1, hits give low values 1.02 | locus YPL240C, strain hsp82, hits give low values 1.02 | locus YPL256C, strain CLN2, hits give low values 0.966 | locus YPR119W, strain clb2, hits give low values 0.992 | locus YPR141C, strain kar3, hits give low values 1 | locus YPR163C, strain tif3, hits give low values 0.996 | locus YPR167C, strain met16, hits give low values 0.995 | strain wtn01, hits give low values 1
